# Test results: the supplement of paper PMC10981050
# Where “and” joins values, the source holds several entries; their conditions need not be identical. Equal entries are not always repeated. Structures can show the parent of a compound that is named as a salt.
# Experiments:
# Assay in all cases: cell viability relative to vehicle control; higher = less cytotoxic
# Conditions in all cases: 10 µM
# K562 = test system: K562
# Procedure, shortened: (§1)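 Each screen used CRISPR-edited mutant and wild-type clones from four leukaemia lines. Compounds were acoustically dispensed at a single 10 µM dose, and CellTiter-Glo luminescence was read after 48 h with the supernatant first removed. Viability was analysed in Genedata Screener and given as percent of the on-plate vehicle control.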
# MARIMO = test system: MARIMO
# Procedure, shortened: as §1
# MOLM14 = test system: MOLM14
# Procedure, shortened: as §1
# OCI-AML2 = test system: OCI-AML2
# Procedure, shortened: as §1
Structure (SMILES),cell viability (K562; SRSF2 genotype: SRSF2 P95H/wt),cell viability (K562; SRSF2 genotype: SRSF2 wt/wt),cell viability (MARIMO; SRSF2 genotype: SRSF2 P95H/wt),cell viability (MARIMO; SRSF2 genotype: SRSF2 wt/wt),cell viability (MOLM14; SRSF2 genotype: SRSF2 P95H/wt),cell viability (MOLM14; SRSF2 genotype: SRSF2 wt/wt),cell viability (OCI-AML2; SRSF2 genotype: P95H/wt),cell viability (OCI-AML2; SRSF2 genotype: wt/wt)
CC1=CCC2C(C1)C2(C)C (stereo unspecified) [3-Carene],104% and 96%,106%,101%,103%,100%,106%,101%,112%
N=C(N)c1ccc(OCCCCCOc2ccc(C(=N)N)cc2)cc1 [Pentamidine isethionate],53.9% and 50%,55.9%,63.3%,62.8%,72%,70.5%,65.5%,57.8%
C=C1CCC[C@]2(C)C[C@@H]3OC(=O)C(C)=C3C[C@@H]12 [Atractylenolide II],107% and 105%,99.7%,96.8%,102%,101%,106%,103%,106%
NCC(=O)CCC(=O)O [5-Aminolevulinic acid hydrochloride],94.7% and 105%,103%,109%,101%,99.1%,105%,108%,96.3%
CCN(Cc1ccncc1)C(=O)C(CO)c1ccccc1 (stereo unspecified) [Tropicamide],102% and 103%,108%,107%,103%,97.7%,106%,109%,116%
O=C(c1ccc(OCCN2CCCCC2)cc1)c1c(-c2ccc(O)cc2)sc2cc(O)ccc12 [Evista (Raloxifene Hydrochloride)],75.3% and 80.4%,81.3%,79.3%,77.8%,76.2%,81.3%,82.7%,77.2%
CC[C@H](C)n1cc(C)c2c(C(=O)NCc3c(C)cc(C)[nH]c3=O)cc(-c3ccc(N4CCNCC4)nc3)cc21,78.3% and 82.1%,78.2%,80.9%,94.6%,81.6%,81.7%,68%,75.4%
C[C@H](NC(=O)c1c(N)nn2cccnc12)c1cc2cccc(C#Cc3cnn(C)c3)c2c(=O)n1-c1ccccc1,88.3% and 88.5%,94.3%,71%,63.4%,54.3%,57.1%,32.2%,41.6%
C[N+](C)(C)C[C@H](O)CC(=O)[O-] [L-carnitine (Levocarnitine)],103% and 99.6%,99.8%,99.1%,105%,95.1%,103%,90.9%,110%
Cn1sc(=O)n(Cc2ccccc2)c1=O,0.36% and 9.05%,0.35%,0.8%,0.14%,0.12%,0.54%,0.07%,0.09%
O=C(O)c1ccc(Br)c(O)c1 [4-Bromo-3-hydroxybenzoic acid],105% and 104%,104%,100%,110%,100%,107%,99.3%,108%
O=C(/C=C/c1ccccc1)OCc1ccccc1 [Benzyl cinnamate],101% and 100%,103%,85.5%,99.6%,108%,104%,92.1%,93.1%
CC/C(=C(\c1ccc(O)cc1)c1ccc(OCCNC)cc1)c1ccccc1 [Endoxifen HCl],21% and 29.8%,24.5%,66%,59.9%,23.2%,29.7%,17%,38.1%
OC[C@H]1O[C@@H](c2ccc(F)c(Cc3cc4ccccc4s3)c2)[C@H](O)[C@@H](O)[C@@H]1O [Ipragliflozin (ASP1941)],96.6% and 98.5%,102%,95.6%,95.8%,101%,99.4%,99.1%,95.1%
O=C(CNc1ccc2ccccc2c1)N/N=C/c1cc(Br)c(O)c(Br)c1O,81.1% and 82.1%,72.8%,50.8%,65.4%,62.3%,51.7%,49.8%,58.5%
Cc1ccc(NCCCc2ccccc2)c(N)c1,74.3% and 88.2%,83.1%,48.2%,72.4%,69%,72.5%,60.8%,63.5%
CCOc1cc(N2CCC(O)CC2)ccc1Nc1ncc2c(n1)N(C)c1ccccc1C(=O)N2C,91% and 89.7%,88%,73%,59.6%,62.4%,55.3%,58.3%,67.9%
"Cc1c(C(=O)Nc2ccc(N3C[C@@H](C)O[C@@H](C)C3)nc2)cccc1-c1ccc(OC(F)(F)F)cc1 [LDE225 (NVP-LDE225, Erismodegib)]",82.9% and 91.2%,91.9%,86.2%,102%,87.7%,95.9%,77.6%,85%
CN(Cc1ccc(C(C)(C)C)cc1)Cc1cccc2ccccc12 [Butenafine HCl],97% and 102%,91.6%,84.1%,105%,93.4%,98%,85.5%,101%

Structure (SMILES),cell viability (K562; SRSF2 genotype: SRSF2 P95H/wt),cell viability (K562; SRSF2 genotype: SRSF2 wt/wt),cell viability (MARIMO; SRSF2 genotype: SRSF2 P95H/wt),cell viability (MARIMO; SRSF2 genotype: SRSF2 wt/wt),cell viability (MOLM14; SRSF2 genotype: SRSF2 P95H/wt),cell viability (MOLM14; SRSF2 genotype: SRSF2 wt/wt),cell viability (OCI-AML2; SRSF2 genotype: P95H/wt),cell viability (OCI-AML2; SRSF2 genotype: wt/wt)
C[C@H](CCC(=O)O)[C@H]1CC[C@H]2[C@@H]3C[C@H](O)[C@@H]4C[C@H](O)CC[C@]4(C)[C@H]3CC[C@]12C [Hyodeoxycholic acid (HDCA)],92.5% and 93.9%,88.6%,87.5%,94.3%,93.5%,97.5%,93.1%,97.4%
COc1cc2oc(=O)ccc2c(OC)c1C[C@@H](O)C(C)(C)O [Toddalolactone],106% and 101%,104%,102%,105%,112%,106%,102%,104%
Cc1c(F)cc(C(=O)NC2CC2)cc1-c1ccc(C(=O)NCC(C)(C)C)cn1 [Losmapimod],92% and 93.7%,97.8%,95.7%,103%,94.1%,100%,86.7%,95.5%
N#Cc1cc(-c2n[nH]c(-c3ccncc3)n2)ccn1 [Topiroxostat],90.1% and 106%,94%,104%,111%,104%,103%,98.8%,100%
CC(C)c1nc(CN(C)C(=O)N[C@H](C(=O)N[C@@H](Cc2ccccc2)C[C@H](O)[C@H](Cc2ccccc2)NC(=O)OCc2cncs2)C(C)C)cs1 [Ritonavir],89.2% and 88.4%,82.6%,81.9%,95%,81.8%,88.3%,102%,89.3%
CN(C)CCCCC(=O)Nc1ccc(NC(=S)NC(=O)c2ccc(C(C)(C)C)cc2)cc1 [Tenovin-6],2.61% and 5.21%,12.4%,1.49%,1.85%,1.6%,0.76%,1.27%,5.3%
O=C(OC[C@H]1O[C@@H](OC(=O)c2cc(O)c(O)c(OC(=O)c3cc(O)c(O)c(O)c3)c2)[C@H](OC(=O)c2cc(O)c(O)c(OC(=O)c3cc(O)c(O)c(O)c3)c2)[C@@H](OC(=O)c2cc(O)c(O)c(OC(=O)c3cc(O)c(O)c(O)c3)c2)[C@@H]1OC(=O)c1cc(O)c(O)c(OC(=O)c2cc(O)c(O)c(O)c2)c1)c1cc(O)c(O)c(OC(=O)c2cc(O)c(O)c(O)c2)c1 [Tannic acid],96.5% and 87.2%,98.5%,98.7%,99.3%,89.6%,92.2%,106%,94.8%
CC(C)COc1ccc(CNC(=O)N(Cc2ccc(F)cc2)C2CCN(C)CC2)cc1 [Pimavanserin],0.6% and 0.64%,0.75%,2.06%,4.09%,0.25%,0.22%,0.22%,1.2%
O=C(Nc1cccnc1)c1cc(-c2ccnc(F)c2)ccc1OCc1ccccc1,97.4% and 102%,94.6%,97.5%,102%,104%,98.7%,95.8%,95.6%
Cc1ccc(C)c(OCCCC(C)(C)C(=O)O)c1 [Gemfibrozil (Lopid)],108% and 109%,108%,107%,106%,106%,109%,106%,110%
COc1cc2c(cc1OC(C)C)[C@H](c1ccc(Cl)cc1)N(c1ccc(N(C)C[C@H]3CC[C@H](N4CCN(C)C(=O)C4)CC3)cc1)C(=O)C2,68.8% and 72.1%,68.4%,67.8%,71.8%,0.15%,0.13%,0.22%,2.94%
O=C1CN(/N=C/c2ccc(-c3ccc([N+](=O)[O-])cc3)o2)C(=O)N1 [Dantrolene sodium hemiheptahydrate],93.8% and 97.3%,104%,96.4%,104%,100%,101%,100%,94.3%
COC(=O)Nc1nc2cc(C(=O)c3cccs3)ccc2[nH]1 [Nocodazole],12.2% and 32.6%,34.7%,7.65%,8.94%,1.15%,3.4%,5.25%,7.85%
CN(C)Cc1ccc(-c2nc3cccc4c3n2CCNC4=O)cc1,108% and 106%,110%,76.7%,78.9%,65.5%,34.3%,55.2%,67.9%
CCCOc1ccc(C(=O)OCCN(CC)CC)cc1N [Proparacaine HCl],99.7% and 99.3%,99.5%,103%,104%,99.1%,99.7%,90.2%,103%
COc1ccc(C(=O)CC(=O)c2ccc(C(C)(C)C)cc2)cc1 [Avobenzone (Parsol 1789)],87.3% and 92.5%,91.8%,77.2%,92.6%,87.6%,98.9%,61.2%,76.8%
CC(=O)Nc1ccc(C(=O)Nc2ccccc2N)cc1 [CI994 (Tacedinaline)],59.2% and 64.7%,66%,37.9%,41.3%,31.6%,25.8%,24.3%,30%
CCc1cc(Nc2nccc(-c3c(-c4ccc(OC)c(C(=O)Nc5c(F)cccc5F)c4)nc4ccccn34)n2)c(OC)cc1N1CCC(N2CCN(S(C)(=O)=O)CC2)CC1,88.6% and 96.3%,97.3%,106%,108%,105%,100%,93.9%,98.7%
